The campaign covered roughly 16,000 compounds. About 5,700 (36%) were called active. Inconclusive results (about 24%) are left out. Calls come from the whole dose curve; as a rule, active = well fitted curve in the direction sought with a large enough effect; inconclusive = small, poorly fitted or top-dose-only effect, or effect the other way; inactive = no such curve, though single readings can be large or run the other way. This is one part of the list.
The compounds below were run against Cytochrome P450 1A2 (Homo sapiens) (UniProt P05177) (assay: Cytochrome panel assay with activity outcomes). Conditions: recombinant CYP, pro-luciferin dealkylation, luminescence, p450-cyp1a2; series mostly up to 57.1 µM; activity, negative = inhibition: at the top concentration.
Sequence of Cytochrome P450 1A2 (Homo sapiens) (P05177 whole entry, looked up): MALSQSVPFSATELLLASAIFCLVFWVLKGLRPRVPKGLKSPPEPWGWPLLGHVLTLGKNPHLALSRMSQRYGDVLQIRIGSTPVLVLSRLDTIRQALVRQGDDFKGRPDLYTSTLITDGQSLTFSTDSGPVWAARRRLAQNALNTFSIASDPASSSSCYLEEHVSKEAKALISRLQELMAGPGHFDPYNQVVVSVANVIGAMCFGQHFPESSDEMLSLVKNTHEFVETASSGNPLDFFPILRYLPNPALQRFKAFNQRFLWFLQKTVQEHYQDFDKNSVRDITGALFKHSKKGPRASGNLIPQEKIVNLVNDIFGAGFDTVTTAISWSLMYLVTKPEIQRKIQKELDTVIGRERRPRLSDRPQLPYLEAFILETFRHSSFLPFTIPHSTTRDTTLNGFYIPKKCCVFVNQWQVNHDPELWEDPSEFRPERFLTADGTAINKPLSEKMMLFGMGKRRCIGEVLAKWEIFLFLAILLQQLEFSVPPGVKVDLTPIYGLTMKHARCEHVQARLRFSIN
% is set by controls: 0 for no effect and ±100 for the full control effect.

activity, negative = inhibition, inactive:
CN(C)CCCN1c2ccccc2Sc2ccc3ccccc3c21 -2.18% [at 2.29 µM]
C#CCCCO/N=C1/C[C@@H](O)[C@@H](O)[C@@H]2[C@@H]3C(=O)N(Cc4ccccc4)C(=O)[C@H]3CC[C@@H]12 6.78% [at 11.4 µM]
[Cu].[O-]/N=C1/C(=[OH+])Nc2ccccc21.[O-]Nc1c(O)[nH]c2ccccc12 -20.1% [at 2.29 µM]
C/C(CCC(=O)OC[C@@H]1O[C@H](C#Cc2ccccc2)C=C[C@@H]1Oc1ccc(C)cc1)=N/O[C@@H](C)c1cc(-c2c(C)cc(C)cc2C)no1 -4.43% [at 11.4 µM]
COc1ccc(-c2c(C)oc3c(CN4CCN(CCO)CC4)c(O)ccc3c2=O)cc1OC -11.4%
C[N+](C)(C)CCCSc1nc2ccccc2[nH]1 -15.1% [at 11.4 µM]
Cc1noc(C)c1C(=O)N1CCC2(CCCN(Cc3ccc(C#N)cc3)C2)CC1 -23.7%
CC1CCN(S(=O)(=O)c2ccc3c(c2)C(=NO)c2cc(S(=O)(=O)N4CCC(C)CC4)ccc2-3)CC1 -10.6%
c1ccc2c(c1)C(=Nc1ccc(N=C3c4ccccc4-c4ccccc43)cc1)c1ccccc1-2 -19.6% [at 2.29 µM]
CC(C)N1CCN(c2ccncc2S(=O)(=O)N2CCCCC2)CC1 -16.9% [at 2.29 µM]
CCOC(=O)Nc1ccc(S(=O)(=O)NCc2ccccc2)cc1 -14%
CCOc1ccc(CSC(CC(=O)O)C(=O)O)cc1 (stereo not given) -24.2%
Cc1cc(F)ccc1S(=O)(=O)Nc1ccccc1C(=O)Nc1ccccc1N1CCOCC1 -14.5%
CCCOC(=O)c1ccc(NC(=O)c2cn(CC)c3nc(C)ccc3c2=O)cc1 -22.5%
O=C(CC(c1ccccc1)c1ccccc1)NCC1CCCO1 (stereo not given) 0.353%
O=C(CN1CCN(Cc2ccccc2)CC1)c1ccc(Br)cc1 -14.4%
O=C1CCCCCC1C1(O)C(=O)Nc2ccc(Br)cc21 (stereo not given) -18.8%
O=C(Nc1c(C(=O)N2CCOCC2)cnn1-c1ccccc1)c1ccco1 -28.5%
Cc1c(NC(=O)C23CC4CC(CC(C)(C4)C2)C3)c(=O)n(-c2ccccc2)n1C -19.4%
CCOC(=O)CCN1C(=O)[C@H]2[C@H]3[C@H](O)[C@H](O)C/C(=N/OC/C=C(\C)CCC=C(C)C)[C@H]3CC[C@@H]2C1=O 1.64% [at 11.4 µM]
COc1ccc(N(CC(=O)NN=C2CCCC2)S(=O)(=O)c2ccccc2)cc1 -13.5%
COc1cc(N)c(Cl)cc1C(=O)OCCCN1CCCCC1 -35.8%
C[C@H](NC[C@H](O)CP(=O)(O)Cc1ccccc1)c1ccc(Cl)c(Cl)c1 -7.11%
CCC(C)NCc1ccc(C(=O)OC)o1 (stereo not given) -12.7%
N#C/C(=C\c1ccc(Oc2ccc(C(F)(F)F)cc2[N+](=O)[O-])cc1)c1nc2ccccc2[nH]1 -26.8%
Cc1cc(N)c2cc(NC(=O)Nc3ccc4nc(C)cc(N)c4c3)ccc2n1 -1.54% [at 11.4 µM]
N#Cc1ccc(CN2CCC3(CC2)CCN(S(=O)(=O)c2ccccc2)CC3)cc1 -22.8%
Cc1cccc(NC(=S)NNC(=O)CC(C)O)c1C (stereo not given) -22.8%
Cc1ccc(S(=O)(=O)N2CCOCC2)cc1NC(=O)COC(=O)CCC(=O)c1cccs1 -17.9%
CC(=O)NCCc1ccc(O)c(O)c1 -2.4%
CC(c1ccccc1C(O)c1ccccc1)N(C)C (stereo not given) -10.1%
CCc1ccc(NC(=O)CSc2nc3cc(C(=O)OC)ccc3c(=O)n2Cc2ccco2)cc1 -27.9%
CC(=O)Nc1nnc(CCN2CCCCC2)s1 25.3%
Cc1ccc(N(C(=O)c2csnn2)C(C(=O)NC(C)(C)C)c2cccs2)cc1 (stereo not given) 1.9%

AC50, active:
Cc1nn2c3c(cnc2c1-c1ccccc1)C(=O)CC(c1ccccc1)C3 (stereo not given) 3.16 µM
COC(=O)CSc1cc(C(F)(F)F)nc(-c2ccccn2)n1 0.708 µM
Cc1cccc(OCCCC(=O)Nc2ccccc2C(F)(F)F)c1 11.2 µM
COC(=O)c1cnn(C(=O)c2ccccc2Br)c1N 8.91 µM
c1ccc(-c2nc(NCCCn3ccnc3)c3oc4ccccc4c3n2)cc1 0.0398 µM
COc1cc(CNCc2ccccn2)ccc1OCc1ccc(Cl)cc1Cl 0.316 µM
CNc1nc(-c2ccccc2CN(C)C)nc2ccccc12 3.16 µM
COc1cccc(Nc2nc(-c3ccc(O)cc3)cs2)c1 1 µM
CCOC(=O)CC(=O)CSc1nc(-c2cccnc2)cc(C)c1C#N 10 µM
CCCCn1c(SC(C)C(N)=O)nc2cc(C(=O)OC)ccc2c1=O (stereo not given) 1.78 µM
COCCn1c(=O)c(-c2cc(F)cc(F)c2)nc2cnc(N3CCNCC3)nc21 6.31 µM
COc1ccc2[nH]cc(CCNc3cc(-c4ccc(C(=O)N(C)C)cc4)ncn3)c2c1 20 µM
CN(C)c1nccc(N(Cc2ccccc2)Cc2ccccc2)c1C#N 11.2 µM
CCOc1ccc(CCNC(=O)C2CC(=O)N(C3CCCC3)C2)cc1OCC (stereo not given) 10 µM
Cc1cccc(N/C(=N\S(=O)(=O)c2ccccc2)C(F)(F)F)c1 14.1 µM
O=c1c(-c2cccs2)nc2cnc(N3CCOCC3)nc2n1-c1ccccc1 5.01 µM
CCCC(=O)NCCc1c2n(c3ccc(OC)cc13)Cc1ccccc1-2 2.51 µM
COc1ccccc1-c1nc(N(C)C)c2ccccc2n1 0.398 µM
CN(C)c1ccc(-c2cncnc2Nc2ccccc2)cc1 0.398 µM
Brc1ccc2ncnc(Nc3cccc4ccccc34)c2c1 1.58 µM
N#C/C(=C\c1cn[nH]c1-c1ccccc1)C(=O)NC1CCCCCC1 11.2 µM
COc1ccc(CNc2ncncc2-c2ccccc2C)c(OC)c1 10 µM
Cn1c(=O)c(-c2ccc(Cl)cc2)nc2cnc(Oc3ccccc3)nc21 0.2 µM
CCCCCOc1ccc(C(=O)NCC2(c3ccccc3)CCOCC2)cc1 15.8 µM
O=C1c2ccccc2-c2n[nH]c3cccc1c23 0.0158 µM
C/C(=C\C(=O)c1ccc(Cl)cc1)NCc1ccc2c(c1)OCO2 1 µM
Cc1ccc(SCCCn2cnc3ccccc3c2=O)cc1 3.16 µM
COc1cccc(-c2nccc(NCc3ccccc3OC)n2)c1 1.26 µM
COc1cccc(-c2ccc3ncnc(N(C)C)c3c2)c1 0.794 µM
Cc1nc2cnc(N(C)C)nc2n(Cc2ccc(F)cc2)c1=O 2 µM
C=CCOc1c(Br)cc(CNc2ccc(NC(=O)C(C)C)c(OC)c2)cc1OC 15.8 µM

Source: PubChem BioAssay AID1851 (National Center for Advancing Translational Sciences (NCATS), 2009)
